Test results: PubChem BioAssay (EPA / NIEHS)
Records with an inconclusive call do not appear. Active and inactive are the calls of the source. Rule for the calls: active = hit-call score of the fitted dose curve at least 0.9, where 1 is the maximum; inconclusive = response in the unintended direction; inactive = score below 0.9.

Test: ACEA_ER_80hr: ACEA Biosciences xCELLigence Real-Time Cell Analysis on Estrogen Receptor Agonism for Proliferation (AID 2282667)
Conditions: T47D proliferation, impedance (xCELLigence), 80 h
Outline: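 Cell-growth kinetics were measured by impedance in T47D cells treated continuously with compound (top 100 uM final, 1:4 steps, 8 points). Activity at 80 h was scored as signal gain over the DMSO baseline.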

SMILES	outcome	AC50
CCCCOCCOCCOCCO	inactive	–
CCCC(O)C(CC)CO (configuration not stated)	inactive	–
C[C@H](CCC(=O)O)[C@H]1CC[C@H]2[C@@H]3CC[C@@H]4C[C@H](O)CC[C@]4(C)[C@H]3CC[C@]12C	inactive	–
NS(=O)(=O)c1cc(C(=O)O)c(NCc2ccco2)cc1Cl	inactive	–
CCCCCCCCSCc1cc(C)c(O)c(CSCCCCCCCC)c1	inactive	–
COc1ccc(N)c(C)c1	–	43.5 µM (active)
CC12CCC(C1)C(C)(C)C2O (configuration not stated)	inactive	–
Brc1cc(Br)cc(Br)c1	inactive	–
CCCOC(=O)CC	inactive	–
CC(=O)CCC=C(C)CCC=C(C)C	inactive	–
CN(C)c1ccc(C=O)cc1	inactive	–
O=S(=O)(O)CCCN1CCOCC1	inactive	–
O=C(O)C(F)(F)OC(F)(F)C(F)(F)OC(F)(F)C(F)(F)C(F)(F)C(F)(F)F	inactive	–
CC/C=C/CCCCCCCCCCOC(C)=O	inactive	–
CCCC[N+](C)(CCCC)CCCC	inactive	–
CC/C=C\CCOC(=O)C(C)C	inactive	–
CC1COC(=O)O1 (configuration not stated)	inactive	–
C=CC(C)(CCC=C(C)C)OC(=O)CC (configuration not stated)	inactive	–
CCCCCCCCOC(C)=O	inactive	–

SMILES	outcome	AC50
CN(C)C(=O)Nc1ccccc1	inactive	–
[Na+]	inactive	–
CC(=O)OC/C=C(C)/C=C/C=C(C)/C=C/C1=C(C)CCCC1(C)C	inactive	–
[Cu+]	inactive	–
CC(=N[Si](C)(C)C)O[Si](C)(C)C	–	0.0603 µM (active)
O=C1OC2(c3ccc(O)cc3Oc3cc(O)ccc32)c2ccccc21	inactive	–
CCC(C)C1CCCCC1=O (configuration not stated)	inactive	–
CCn1cc(C(=O)O)c(=O)c2ccc(C)nc21	inactive	–
CC=CC(=O)C1=C(C)C=CCC1(C)C	inactive	–
CC/C=C\CCCCCCCCCCOC(C)=O	inactive	–
O=C(O)CS	inactive	–
Cc1cc(O)c(C)c(C)c1O	inactive	–
CC(C)(C)c1cc(CCC(=O)OCCSCCOC(=O)CCc2cc(C(C)(C)C)c(O)c(C(C)(C)C)c2)cc(C(C)(C)C)c1O	inactive	–
CC(O)COCC(C)O (configuration not stated)	inactive	–
CC1=C(C=O)C(C)(C)CCC1	–	3.65 µM (active)
CCCCC(CC)COC(=O)COc1ccc(Cl)cc1C (configuration not stated)	inactive	–
CC(=O)OC(C)(C)C1CC=C(C)CC1 (configuration not stated)	inactive	–
CC(O)CN (configuration not stated)	inactive	–
